Screens (PubChem BioAssay)
rTrxR1 inhibitor = rat TrxR1 inhibition; hit rate 1% among 390,000; Potency, µM (top dose mostly 114 µM), most hits filed as inhibitors; recombinant rTrxR1, NADPH fluorescence consumption, selenite substrate; note: nearly all actives have a fitted effect of over 65% in size
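Rat TrxR1 (90 nM in the dispensed reagent) was pre-reduced with 400 uM NADPH for 5 min at room temperature, then incubated with compound for 15 min. After 400 uM selenite was added, NADPH fluorescence (Ex 340/Em 450 nm) was followed for 8 min.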
GALK inhibitor = blocks human galactokinase activity; P51570; Purified GALK, Kinase-Glo residual ATP luminescence; Potency, µM (top dose mostly 57.5 µM), most hits filed as inhibitors; hit rate 0.007% among 270,000; AID 1868
Target sequence (P51570 whole entry, looked up): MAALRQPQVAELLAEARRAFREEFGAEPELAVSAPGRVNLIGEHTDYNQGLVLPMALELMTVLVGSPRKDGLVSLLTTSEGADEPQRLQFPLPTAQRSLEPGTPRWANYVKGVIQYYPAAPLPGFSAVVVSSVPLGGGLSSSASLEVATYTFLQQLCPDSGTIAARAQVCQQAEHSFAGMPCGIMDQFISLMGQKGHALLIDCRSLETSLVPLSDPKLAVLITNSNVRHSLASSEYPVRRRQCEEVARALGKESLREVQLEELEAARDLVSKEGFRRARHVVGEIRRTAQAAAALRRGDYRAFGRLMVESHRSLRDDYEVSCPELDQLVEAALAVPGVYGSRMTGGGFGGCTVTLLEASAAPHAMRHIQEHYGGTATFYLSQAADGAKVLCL
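Luminescence from leftover ATP (Ultra-Glo luciferase/luciferin) served as read-out after a 1 h room-temperature reaction of 5 nM GALK with 35 uM ATP and 100 uM galactose.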
NPSR antagonist = blocks cAMP signaling of the human neuropeptide S receptor. CHO-NPSR cells, cAMP TR-FRET, antagonist mode. hit rate 1% among 220,000. Potency, µM (doses to about 38.3 µM), actives largely listed as inhibitors. Q6W5P4. AID 1461; note: nearly all actives have a fitted effect of over 50% in size
TrxR1 substrate = substrates of rat thioredoxin reductase 1 | O89049 | purified TrxR1 substrate turnover, NADPH consumption readout | Potency, µM (top dose mostly 114 µM) | hit rate 0.01% among 390,000; note: nearly all actives have a fitted effect of over 50% in size
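Rat TrxR1, dispensed at 90 nM, was prereduced with 400 uM NADPH (final) for 5 min at ~22 deg C, then incubated with compound 15 min before 400 uM selenite. A first-read NADPH fluorescence drop versus no-compound background flagged substrates.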
Numbers stand for hits; 0 = inactive; ? = inconclusive; - = no result given; ! = not confirmed by another sample; [ ] = remark or other dose. An excerpt weighted towards active compounds, which were near 1.2% of everything screened. Calls come from the whole dose curve; as a rule, active = well fitted curve in the direction sought with a large enough effect; inconclusive = small, poorly fitted or top-dose-only effect, or another doubt; inactive = no such curve, though single readings can be large; an effect the other way counts as inactive or inconclusive.

SMILES | rTrxR1 inhibitor | GALK inhibitor | NPSR antagonist | TrxR1 substrate
CC(=O)Nc1cccc(C(=O)Nc2cccc(S(=O)(=O)NCc3ccco3)c2)c1 | 0 | - | - | 0
COC/C=C/C1=CC2=CC(=O)C(C)(OC(=O)C3CCCC3)C(=O)C2=CO1 (stereo unspecified) | 13µM | 0 | 0 | 0
O=C(CCNS(=O)(=O)c1cccc(Cl)c1)OCC(=O)N1CCN(C(=O)c2ccco2)CC1 | 50µM | - | - | 0
CCCCN(CCCC)C(=O)c1cc(Cl)ccc1[N+](=O)[O-] | 0 | 0 | 0 | 0
CCc1c(C)sc(NC(=O)c2noc(C)c2[N+](=O)[O-])c1C#N | 12.6µM | 0 | 0 | 0
Cc1ccccc1CN1[C@@H](Cc2ccccc2)COCCS1(=O)=O | 0 | - | - | 0
Cc1ccc(S(=O)(=O)N2CCN(c3nc(N(C)c4cc(Cl)ccc4O)nc4ccccc34)CC2)cc1 | 0 | - | - | 0
O=C(CCN1CCC(c2ccccc2)C1)c1ccccc1 (stereo unspecified) | ? | 0 | 0 | 0[2.29 µM]
COc1cc2nc(N3CCCN(C)CC3)nc(N)c2cc1OC | 0 | - | - | 0
Cc1ccc(-c2ccc(NC(=O)C3C4C=CC(C4)C3C(=O)O)cc2)o1 (stereo unspecified) | 22.4µM | 0 | 0 | 0
CC(=O)N1c2ccccc2Oc2cc3ccccc3cc21 | 0 | 0 | ? | 0
O=[N+]([O-])C(/C=C(\Cl)[N+](=O)[O-])=C(N1CCCCC1)N1CCCCC1 | 20µM | 0 | 0 | 0
Cc1ccc(C2CC(c3cccs3)=NN2C(=O)CCl)cc1 (stereo unspecified) | 12.6µM | 0 | - | 0
O=C(NN=Cc1ccc([N+](=O)[O-])cc1)c1ccncc1 | 0[2.29 µM] | - | - | 0[2.29 µM]
O=C1C(=C(c2ccccc2)c2ccccc2)Nc2ccccc21 | 0 | 0 | 13µM | 0
N#C/C(=C(/O)c1ccc([N+](=O)[O-])o1)c1nc2ccccc2[nH]1 | 0 | 0 | 0 | 0
Cc1ccc2nc(SCC(=O)NCc3cccs3)c(C#N)cc2c1 | 0 | - | 10µM | 0
Cc1cccc(NC(=O)c2ccc(F)c(S(=O)(=O)NCc3ccco3)c2)c1 | 79µM | 0 | - | 0
O=C1NC(=O)/C(=C/c2ccc(-c3ccc(F)cc3O)o2)S1 | ? | - | - | 0
COc1ccc(C(C2C(=O)CC(C)(C)CC2=O)C2C(=O)CC(C)(C)CC2=O)cc1COCC(F)(F)F | 7.9µM | 0 | 0 | 0
Nc1nc(N)c2c(Oc3ccc(F)cc3)cccc2n1 | 0 | - | - | 0
Cc1ccc(Cl)cc1N1CCN(C(=O)c2cnn(C)c2C2CCN(C(=O)OC(C)(C)C)CC2)CC1 | 0 | - | - | 0
O=C(COc1ccccc1)Nc1ccc(OCc2cc(=O)n3ccsc3n2)cc1 | 0 | - | - | 0
O=c1[nH]c(SCc2cccc(Cl)c2)nc2ccccc12 | 0 | 0 | 0 | 0
CCC(C)n1c(=O)c2sccc2n2c(CCCC(=O)NCc3ccccc3Cl)nnc12 (stereo unspecified) | 0 | - | - | 0
SMILES | rTrxR1 inhibitor | GALK inhibitor | NPSR antagonist | TrxR1 substrate
C=C(CN(C)C)C(=O)c1ccc2c(c1)OCO2 | 1.58µM | - | - | 0
CCOC(=O)c1c(-c2ccc(C)cc2)csc1NC(=O)c1cc2ccccc2oc1=O | 0 | 0 | 10µM | 0
COC(=O)C(CC(=O)c1ccc(Br)cc1)n1cccn1 (stereo unspecified) | 8.9µM | 0 | - | 0
Cc1cccc(CN2C(=O)N/C(=C/c3ccc(C)s3)C2=O)c1 | ? | 0 | 0 | 0
Nc1nc(Sc2ccc([N+](=O)[O-])c3nonc23)c2[nH]cnc2n1 | 1.3µM | - | - | 0
CC(=O)Nc1ccc(S(=O)(=O)NCCC(=O)OCC(=O)N2CCN(C(=O)c3ccco3)CC2)cc1 | ? | 0 | - | 0
CC(=O)NC(=S)Nc1ccc(-c2nc3ccc(C)cc3s2)cc1 | 0 | 0 | 10µM | 0
COc1cc2c(cc1NC(=O)CSc1nnc(Cc3cccs3)n1C)oc1ccccc12 | 0 | 0 | 0 | 0
COc1ccc(/C=C/c2ccccn2)cc1 | 0 | - | - | 0
CC[n+]1c(/C=C/c2ccc(N(C)C)cc2)ccc2ccccc21 | 0 | - | 5µM | 0
Cc1ccc(NC(=O)/C(=C\c2ccco2)NC(=O)c2ccco2)cc1 | ? | 0 | - | 0
CCCCN(C)C(=O)C1CCC(CNS(=O)(=O)c2ccc(Cl)cc2)CC1 (stereo unspecified) | 0 | - | - | 0
CCOC(=O)c1c(-c2ccc(C)o2)csc1NC(=O)CSc1ncn[nH]1 | 40µM | 0 | 0 | 0
COc1cc2c(cc1NC(=O)CSc1nnc(Cc3cccs3)n1Cc1ccco1)oc1ccccc12 | 14.1µM | 0 | ? | 0
CCCn1c(=O)c2[nH]c(-c3ccc(S(=O)(=O)O)cc3)nc2n(CCC)c1=O | 22µM! | - | 0 | 0
Cc1c(C#N)c(NC(=O)CCl)n(Cc2ccccc2)c1C | 3.5µM | 0 | 0 | 0
N#Cc1ccc(/C=C/C(=O)c2cccnc2)cc1 | 22.4µM | 0 | 0 | 0
Cc1cc(C2C(C#N)=C(N)SC(N)=C2C#N)c(C)s1 | 32µM | 0 | 0 | 0
COc1cc2nc(N3CCOCC3)nc(NC3CC3)c2cc1OC | 0 | - | - | 0
Cn1cnc([N+](=O)[O-])c1Oc1cccc(O)c1 | 25µM | 0 | 0 | 0
O=C(NCCN1CCOCC1)c1ccc(Cl)c(S(=O)(=O)N2CCOCC2)c1 | 0 | 0 | - | 0
